# Shown are actives, neighbours in structure and some others; about 7.5% of the full set was active somewhere.
# SMN2 splice up: qHTS Assay for Enhancers of SMN2 Splice Variant Expression; HEK293 SMN2-luciferase splicing reporter, luminescence, 30-36 h; Potency, µM (highest dose often 46.1 µM), actives largely listed as activators; actives 2.8% (n = 210,000); AID 1458, 2008; also: nearly all actives have a fitted effect of over 55% in size
#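 HEK293 cells carry an SMN2 minigene-luciferase reporter in which exon 7 inclusion puts luciferase in frame. Cells were seeded at 2000 cells/well, attached for 10-12 hours, then exposed to compounds for 30-36 hours at 37C before ONE-Glo luminescence.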
# FLuc counter: qHTS profiling assay for firefly luciferase inhibitor/activator using purifed enzyme and Km concentrations of substrates (counterscreen for miR-21 project). Luciferin 4-monooxygenase (Photinus pyralis), P08659. actives 6.9% (n = 360,000). Potency, µM (highest dose often 57.5 µM), most hits filed as inhibitors. AID 588342, 2011. purified FLuc, Km substrates, luminescence inhibition; also: nearly all actives have a fitted effect of over 55% in size
# Target sequence (P08659 whole entry, looked up): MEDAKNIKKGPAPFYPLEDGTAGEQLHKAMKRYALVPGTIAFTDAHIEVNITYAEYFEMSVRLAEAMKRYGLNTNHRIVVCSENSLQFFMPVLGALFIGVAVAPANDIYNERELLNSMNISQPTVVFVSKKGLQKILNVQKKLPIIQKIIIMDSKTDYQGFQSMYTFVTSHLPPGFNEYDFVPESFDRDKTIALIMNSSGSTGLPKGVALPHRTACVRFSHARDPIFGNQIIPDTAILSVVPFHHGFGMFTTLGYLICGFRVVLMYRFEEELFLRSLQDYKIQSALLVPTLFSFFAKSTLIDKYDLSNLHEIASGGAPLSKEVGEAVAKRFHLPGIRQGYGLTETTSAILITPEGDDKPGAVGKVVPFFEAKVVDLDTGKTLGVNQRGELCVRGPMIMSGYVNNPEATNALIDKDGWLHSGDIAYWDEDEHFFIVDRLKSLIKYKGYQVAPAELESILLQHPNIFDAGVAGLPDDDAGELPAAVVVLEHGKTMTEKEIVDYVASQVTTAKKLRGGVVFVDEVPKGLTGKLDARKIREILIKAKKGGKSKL
#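 Biochemical qHTS of compounds, final roughly 60 µM downward over six points, against 10 nM purified firefly luciferase using Km concentrations of substrates (10 uM D-luciferin, 10 uM ATP) in Tris acetate pH 7.5 buffer; luminescence output.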
# ELG1 genotoxic: qHTS screen for small molecules that induce genotoxicity in human embryonic kidney (HEK293T) cells expressing luciferase-tagged ELG1; HEK293T ELG1-luciferase reporter, luminescence, 16 h; Potency, µM (series often up to 46 µM), hits mostly activators; actives 1.3% (n = 330,000); AID 504466, 2011; also: nearly all actives have a fitted effect of over 60% in size
#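 Screening used a luciferase reporter fused to human ELG1 in HEK293T cells. Luminescence was read on a CCD plate imager after 16 hr exposure and 30 min ONE-Glo incubation.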
# Rab9 prom act: qHTS Assay for Rab9 Promoter Activators. actives 2.8% (n = 320,000). Potency, µM (highest dose often 9.22 µM), most hits filed as activators. Huh7 Rab9 promoter-luciferase reporter, luminescence, 24 h; also: nearly all actives have a fitted effect of over 60% in size
#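 Luminescence read-out: Huh7 cells stably expressing Rab9-luciferase, treated 24 h with compound at 37 °C, then lysed with luciferase reagent for 10 min at ambient before reading.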
# NPC1 prom act: qHTS Assay for NPC1 Promoter Activators. Huh7 NPC1 promoter luciferase reporter, 24 h. Potency, µM (titrated, usually from 9.22 µM), most hits filed as activators. actives 2.4% (n = 320,000); also: nearly all actives have a fitted effect of over 60% in size
#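 Huh7 cells stably carrying NPC1 promoter–luciferase, plated in Opti-MEM with 10% FBS for 2 h, were exposed to compound in DMSO for 24 h at 37 °C; luciferase reagent was added for 10 min and luminescence read.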
# Hits are given with their value; n = inactive; u = inconclusive; x = not tested or not shown; [ ] = another dose, or the depositor's remark. Calls follow the shape of the dose curve; as a rule, active = well fitted curve in the direction sought with a large enough effect; inconclusive = small, poorly fitted or top-dose-only effect, or another doubt; inactive = no such curve, though single readings can be large; an effect the other way counts as inactive or inconclusive.
SMILES,SMN2 splice up,FLuc counter,ELG1 genotoxic,Rab9 prom act,NPC1 prom act
COc1ccc(/C=C/C(=O)N2CCN(c3ccccn3)CC2)c(OC)c1OC,x,n,n,n[1.84 µM],n
CC(=O)NC(Cc1c[nH]c2ccccc12)C(=O)OCC(=O)Nc1cc(C)on1 (stereo unspecified),n,n,n,n,n
Cc1ccc(Cl)cc1NC(=O)c1cc(CN2CCCC2)on1,x,n,x,x,x
Cc1ccccc1C(=O)NC(=S)Nc1sc2c(c1C#N)CCCC2,n,19µM,n,n,n
O=C(Nc1ncc([N+](=O)[O-])s1)c1cccc([N+](=O)[O-])c1,x,0.675µM,u,0.1µM,0.0891µM
Cc1ccc2nc(C)c(C(=O)N/N=C/c3ccc(C(=O)O)cc3)cc2c1,x,5.36µM,n,u,n
CCc1ccc(NC(=O)c2cc(C)on2)cc1,6.3µM,3µM,u,0.89µM,0.5µM
COc1ccc(NC(=O)c2ccc(-c3nn(C)c(=O)c4ccccc34)cc2)cc1C(N)=O,x,n,n,n,n
CCN(CC(=O)NCc1cccs1)S(=O)(=O)c1cccc(Br)c1,x,n,n,n,n
O=C(CSC1=NCCS1)Nc1ccc(F)cc1,x,n,n,n,n
CCc1ccc(/C=C2\Oc3c(ccc(O)c3CN3CCN(C)CC3)C2=O)cc1,x,12µM,n,n,u
Cc1c(N=C2C=CC(=O)c3ccccc32)c(=O)n(-c2ccccc2)n1C,n,u,n,n,n
O=C(c1ccc(C(F)(F)F)cc1)n1ccc(-c2cccs2)n1,x,15.1µM,n,n,n
O=C(c1cc(-c2ccccc2)nc2ccccc12)N1CCCc2ccccc21,n[1.84 µM],16.9µM,n,n,n
Cc1cc(C)n2nc(SCCOc3ccccc3F)nc2n1,n,n,u,u,n
O=C(/C=C/c1cccs1)Nc1cccc(NC(=O)/C=C/c2cccs2)n1,7.1µM,1.9µM,n,u,u
Cc1nn(C(C)(C)C)c(OC(=O)c2c(F)cccc2F)c1Sc1ccccc1,n,n,x,x,x
O=C(/C=C/c1ccccc1)N1CCOCC1,x,u,n,u,n
Cc1ccc(-c2nnc(SCC(=O)N/N=C/c3c(C)nn(-c4ccccc4)c3C)n2-c2ccccc2)cc1,n,n,n,n,n
Cc1cccc2c1cnn2C(=O)Nc1cc(F)ccc1F,x,0.67µM,u,0.28µM,u
COc1ccccc1/C=N/OC(=O)c1ccc(C)cc1,x,1.9µM,n,n,n
Nc1ccc2oc3ccc(N)cc3c(=O)c2c1,u,24µM,u,4µM,2.5µM
Cc1cc(C)c(S(=O)(=O)N2CCOC2CNC(=O)C(=O)NCCCN2CCOCC2)c(C)c1 (stereo unspecified),x,8.5µM,u,1.4µM,2.5µM
CCN(CC)CCCN(C(=O)c1cccs1)c1nc(-c2ccc(OC)cc2)cs1,n,n,n,n,n
O=C1c2ccc([N+](=O)[O-])cc2NC(c2ccco2)N1/N=C/c1ccco1 (stereo unspecified),x,u,n,n,n
SMILES,SMN2 splice up,FLuc counter,ELG1 genotoxic,Rab9 prom act,NPC1 prom act
CCN(CCn1cccn1)C(=O)CCc1nnc(-c2ccc3c(c2)OCO3)o1,x,n,n,n,n
Cn1c(CNc2ccc(F)cc2)nc2ccccc21,x,9.5µM,16µM,2.2µM,2.2µM
CC(C)Oc1ccc(Nc2ncnc3ccccc23)cc1,13µM,17µM,u,3.2µM,3.5µM
COc1ccc(C(=O)Nc2ccc(N3CCCC3)cc2)cc1Br,x,u,n,n,n
COc1cc(-c2nnc(-c3ccco3)o2)ccc1OCc1ccccc1,u,15µM,n,n,n
Cc1ccc(NC(=O)CCn2c(=O)c3cccn3c3ccccc32)cc1C,x,u,n,n,n
O=C(O)CNS(=O)(=O)c1cccc(Cl)c1,x,n,n,n,n
Oc1cccc2ccc(/C=C/c3c(F)cccc3Cl)nc12,25µM,3µM,15µM,4µM,u
Nc1ccc2oc(-c3cccc4ccccc34)nc2c1,n,13µM,n,n,n
CSc1ccc(CN2CCC(n3nccc3NC(=O)CCCc3ccccc3)CC2)cc1,x,n,n,n,n
CCC(C)(C(=O)NC1CCCC1)N(C(=O)CNC(=O)c1ccccc1)c1c(C)n(C)n(-c2ccccc2)c1=O (stereo unspecified),x,n,n,n,n
CCOC(=O)C(C)Sc1ncnc2c1nnn2-c1ccc(F)cc1 (stereo unspecified),n,12µM,n,u,u
CCCn1c(SCC(=O)NC2CC2)nnc1-c1cccs1,x,n,n,n,n
O=C(NCCS(=O)(=O)N1CCN(c2ccc(F)cc2)CC1)c1ccco1,x,n,n,n,n
O=C(Nc1cnc2sccn2c1=O)c1ccc(Cl)cc1Cl,8.91µM,2.13µM,2.59µM,1µM,0.447µM
CCOC(=O)N1CCN(C(=O)c2ccc3c(SCC(=O)O)c4c(nc3c2)CCC4)CC1,n,n,n,n,n
Cc1ccc(-n2nnc(-c3ccnc4ccccc34)n2)cc1,x,1.9µM,13µM,4.5µM,3.2µM
Cc1ccc(C(=O)c2sc3nsc(C)c3c2N)cc1,10µM,1.69µM,0.581µM,2.82µM,1.12µM
O=C(N/N=C/c1ccc(F)cc1)c1ccc(OCc2ccccc2)cc1,x,n,n,n,n
Nc1ncnc2c1nc(Sc1ccc(Cl)cc1)n2[C@H]1OC2COP(=O)(O)O[C@@H]2C1O (stereo partly specified),x,x,x,n,n
COc1ccccc1/C=C\C=N\NC(=O)c1ccco1,n,u,u,u,n
O=C(Nc1nccs1)C(Br)C(Br)c1ccccc1 (stereo unspecified),x,4.8µM,u,0.5µM,1.1µM
Cc1nc(NC(=S)NC(=O)c2cccs2)ccc1Br,u,4.8µM,u,n,n
Cc1cccc(Nc2ncnc3c2cnn3C)c1C,x,n,x,x,x
Cc1ccc(/C=C2/SC(=S)N(C3CCCCC3)C2=O)o1,x,n,n,n,n
SMILES,SMN2 splice up,FLuc counter,ELG1 genotoxic,Rab9 prom act,NPC1 prom act
O=C(COC(=O)C1CC2CCCC(C1)C2=O)NNC(=O)c1ccccc1F (stereo unspecified),x,n,n,n,n
Cc1ccc(C(=O)N2CCC(C(N)=O)CC2)cc1NC(=O)c1nsc2ccccc12,x,n,x,x,x
Cc1noc(C)c1COc1ccc(C(=O)NNC(=O)c2ccccc2O)cc1,x,n,n,n,n
COc1cccc(CN2CCNC(=O)C2CC(=O)N(C)CCC2CCOCC2)c1OC (stereo unspecified),x,n,n,n,n
Cc1ccc(NC(=O)c2c(O)c3ccccc3n(C)c2=O)nc1,u,u,n,n,3.5µM
c1ccc(SCc2nc3ccccc3[nH]2)cc1,u,12µM,u,2.2µM,2.5µM
Cc1c(C(=O)OCCN2CCCCC2)oc2ccccc12,n,19µM,n,n,n
CC(C)COc1ccc(C(=O)Nc2sc3c(c2C(=O)O)CC(C)(C)OC3)cc1,x,21µM,n,n,n

# High-throughput results from PubChem BioAssay.
